Data published in PubChem BioAssay AID588466 (NMMLSC, 2011).
In all, about 2,100 compounds went through this assay and about 30 (1%) were called active.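 The calls were made as follows: active = compounds whose mean binding response over two repeats is below 75% of the DMSO control; inactive = the rest.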 These entries were drawn from the full list.

target: Desmoglein-3 (Homo sapiens) (UniProt P32926); assay: inhibitors of anti-DSG3 scFv binding to DSG3, confirmation, biochemical, cherry pick 1, bead-based, flow cytometry (AID 588466); conditions: Protein G beads with DSG3, scFv-GFP binding, at 10 µM, stronger effect = lower value;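 also: 100% = 2% DMSO vehicle and 0% = excess soluble DSG3 blocking control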
Sequence (P32926 whole entry, looked up): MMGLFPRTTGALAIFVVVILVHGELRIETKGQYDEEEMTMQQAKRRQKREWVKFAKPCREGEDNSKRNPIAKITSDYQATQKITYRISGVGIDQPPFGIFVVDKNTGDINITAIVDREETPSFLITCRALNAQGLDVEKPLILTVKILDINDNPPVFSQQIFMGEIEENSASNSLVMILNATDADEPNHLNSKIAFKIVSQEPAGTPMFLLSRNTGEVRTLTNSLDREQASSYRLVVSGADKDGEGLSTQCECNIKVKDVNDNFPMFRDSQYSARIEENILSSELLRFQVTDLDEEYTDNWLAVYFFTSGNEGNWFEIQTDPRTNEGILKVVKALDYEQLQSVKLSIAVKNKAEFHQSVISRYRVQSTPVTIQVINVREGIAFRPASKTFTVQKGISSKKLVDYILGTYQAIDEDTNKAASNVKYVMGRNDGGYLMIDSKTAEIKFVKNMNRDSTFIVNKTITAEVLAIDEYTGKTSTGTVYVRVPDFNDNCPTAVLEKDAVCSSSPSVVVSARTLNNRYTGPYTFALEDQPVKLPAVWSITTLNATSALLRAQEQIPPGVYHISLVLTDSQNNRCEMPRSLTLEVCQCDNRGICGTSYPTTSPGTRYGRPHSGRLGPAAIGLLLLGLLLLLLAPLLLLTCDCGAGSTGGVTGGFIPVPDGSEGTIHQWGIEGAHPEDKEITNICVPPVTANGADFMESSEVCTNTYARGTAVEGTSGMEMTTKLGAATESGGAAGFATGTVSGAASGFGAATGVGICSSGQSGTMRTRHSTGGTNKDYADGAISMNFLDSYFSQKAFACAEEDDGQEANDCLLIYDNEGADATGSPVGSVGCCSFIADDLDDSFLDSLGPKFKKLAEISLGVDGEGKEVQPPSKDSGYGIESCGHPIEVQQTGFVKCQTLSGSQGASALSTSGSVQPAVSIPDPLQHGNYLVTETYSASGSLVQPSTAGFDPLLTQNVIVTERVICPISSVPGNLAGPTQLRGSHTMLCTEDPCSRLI

Binding response (% of DMSO), inactive:
CCOC(=O)c1c(-c2ccccc2)c[nH]c1C 97.4%
CSc1nc(C2CC2)cc(-c2cccs2)c1C#N 94.5%
COc1ccc(OC)c(NS(=O)(=O)c2ccc(-c3coc(C)n3)cc2)c1 97.3%
C=CCN1C2CCCC1CC(NC(=O)Nc1cccc(C(C)=O)c1)C2 (stereo not given) 104%
COc1ccc(CCN2C(=O)C(Oc3ccccc3C)C2c2ccc3c(c2)OCO3)cc1OC (stereo not given) 101%
COc1cccc(-c2nc(NCc3ccco3)c3ccccc3n2)c1O 89.5%
C[C@H]1COC(=O)[C@@H](Cc2ccc(F)cc2)CC/C=C/C[C@@H](CC(=O)N(CCO)Cc2ccccc2)C(=O)N1 104%
COc1ccc(-c2cc(NC(=O)c3cncn3-c3ccccc3)ccc2OC)cc1 107%
COc1ccc(CNS(=O)(=O)c2cn(C)c(=O)n(C)c2=O)cc1 95%
Cc1ccc(S(=O)(=O)N2CCCCC2)cc1NC(=O)CCNC(=O)c1ccccc1Cl 98.5%
COC(=O)c1ccc(N(C(=O)CNC(=O)c2ccco2)C(C(=O)NCC2CCCO2)c2ccc(OC)c(OC)c2)cc1 (stereo not given) 104%
COc1ccc(C(=O)COc2ccc3ccc(=O)oc3c2)c(OC)c1 104%
CCn1cc(C(=O)NCc2cccnc2)c(=O)c2cc(F)c(N3CCN(C(=O)c4ccco4)CC3)cc21 105%
C=C(Br)CN1[C@@H](Cc2ccccc2)[C@H](O)[C@@]23C=C[C@@H](C[C@@H]2S1(=O)=O)O3 101%
CCSc1nnc(NC(=O)CSc2nnc(CNC(=O)c3ccc(OC)cc3)o2)s1 102%
CN(c1ccc(C(=O)NC2CC3CCC2C3)cc1)S(C)(=O)=O (stereo not given) 101%
Cc1cc(=O)oc2cc(OCC(=O)OCC(=O)Nc3ccccc3Br)ccc12 112%
O=C(CN1CCN(S(=O)(=O)c2cc(Br)ccc2Br)CC1)NCc1ccccc1Cl 108%
Cc1nc(N)sc1-c1csc(Nc2ncccn2)n1 95.9%
COc1ccccc1-c1cc(N)n(S(=O)(=O)c2ccc(F)c(C)c2)n1 100%
Cc1ccc(NC(=O)CN2C(=O)NC(Cc3c[nH]c4ccccc34)C2=O)cc1S(=O)(=O)N1CCCCC1 (stereo not given) 102%
COc1ccc(-n2c(SCC(=O)O)nc3sc4c(c3c2=O)CCCC4)cc1 103%
COc1ccc(NC(=O)CSc2nnc(Cc3ccc(C)cc3)c(=O)n2N)cc1 92.4%
CC(=O)Nc1ccc(S(=O)(=O)NCc2ccc3c(c2)cc(C)n3C)cc1 99.3%
CCOC(=O)N1CCC(NC(=O)c2cc3c(-c4ccc(Cl)cc4)nn(C)c3s2)CC1 95.6%
